Whole data set: some 140,000 sequences, median “enrichment ratio after two sorts for PhoP signalling” near 0, cut for the highest 2% near 11. The list comes from a sample in which the highest values are over-represented; it also holds similar and randomly drawn sequences.

The values that follow come from a collection of fitness landscapes (doi:10.1126/science.1257360).

First the molecules themselves.
B1: PhoQ; a variant is named by its letters at X, in order, P23837 (parent)
chain: MKKLLRLFFPLSLRVRFLLATAAVVLVLSLAYGMVALIGYSVSFDKTTFRLLRGESNLFYTLAKWENNKLHVELPENIDKQSPTMTLIYDENGQLLWAQRDVPWLMKMIQPDWLKSNGFHEIEADVNDTSLLLSGDHSIQQQLQEVREDDDDAEMTHSVAVNVYPATSRMPKLTIVVVDTIPVELKSSYMVWSWFIYVLSANLLLVIPLLWVAAWWSLRPIEALAKEVRELEEHNRELLNPATTRELTSLVRNLNRLLKSERERYDKYRTTLTDLTHSLKTPLXXLQXXLRSLRSEKMSVSDAEPVMLEQISRISQQIGYYLHRASMRGGTLLSRELHPVAPLLDNLTSALNKVYQRKGVNISLDISPEISFVGEQNDFVEVMGNVLDNACKYCLEFVEISARQTDEHLYIVVEDDGPGIPLSKREVIFDRGQRVDTLRPGQGVGLAVAREITEQYEGKIVAGESMLGGARMEVIFGRQHSAPKDE

The test covers variants of B1. The experiment in a line: enrichment ratio after two sorts for PhoP signalling (ratio (wild type AVST 3.29)); higher = more functional. The settings on record: with PhoP (E. coli).
Regarding ANLN, the enrichment ratio is 8.47.
As to ASCN, the enrichment ratio came out at 15.3.
On to SGLN, for which the enrichment ratio was 10.9.
For KDCN, the enrichment ratio is at most 0.25.
In the case of TDCN, the enrichment ratio was 15.7.
Turning to SGCK, the enrichment ratio was determined as 8.85.
Next, ANCN: 33; ASLN: 9.05; HWCN: at most 0.25.
The same measure for LTCN: at most 0.25; for MIMG: at most 0.25.
Next, MYAM: at most 0.25; RCLW: at most 0.25; SMWE: at most 0.25.
Regarding ALQI, the enrichment ratio is at most 0.25.
For the variant PLLC, the enrichment ratio is at most 0.25.
MISF: the enrichment ratio is 3.65.
Next, LWCN: at most 0.25; AACN: 12.7.
As to YTCN, the enrichment ratio was at most 0.25.
The same measure for KACN: at most 0.25; for AALN: 8.23; for TTCN: 11.9.
Next, KGPM: at most 0.25; SMIS: at most 0.25; TENM: 15.7.
Next, TEGD: at most 0.25; MCVI: at most 0.25.
Regarding MMVI, the enrichment ratio is at most 0.25.
Consider NENM, for which the enrichment ratio was at most 0.25.
Next, MENM: at most 0.25; TEVI: 12.8.
Take NEVI: the enrichment ratio stood at 4.98.
Next, TEVA: 6.58; MEVI: 18.2; TEYD: at most 0.25.
Consider TEND, for which the enrichment ratio worked out at 23.1.
Next, ESVY: at most 0.25; NGGL: at most 0.25; LFQL: at most 0.25.
On to KSDP, for which the enrichment ratio was at most 0.25.
The same measure for FMMA: at most 0.25.
As to TENL, the enrichment ratio is 6.63.
Next, TENS: 8.17; TENY: 11.3.
Next, PRSQ: at most 0.25.
The same measure for TGHK: at most 0.25; for FSEI: at most 0.25; for AAMG: 9.84.
For the variant YEST, the enrichment ratio is 12.8.
The same measure for TEST: 23.4; for QEST: 1.97.
For the variant SRST, the enrichment ratio is at most 0.25.
Turning to SQST, the enrichment ratio is 6.97.
FTST: the enrichment ratio is at most 0.25.
Take YTST: the enrichment ratio was at most 0.25.
Consider NEST, for which the enrichment ratio is 3.45.
Next, SEST: 18.4; PLIK: at most 0.25; AQAT: 5.01.
The same measure for SLNT: at most 0.25; for FKYM: at most 0.25.
As for HFAH, the enrichment ratio was at most 0.25.
Next, TAAH: 19.2; TANH: at most 0.25.
The same measure for KASH: at most 0.25.
As to TASH, the enrichment ratio is 11.7.
The same measure for TAKH: at most 0.25; for YMQV: at most 0.25; for FCDV: at most 0.25.
The same measure for TINR: 15.4; for TIRA: at most 0.25.
Next, TITS: 15.9; TIWS: 15.7; TIYI: 4.29.
In the case of WINR, the enrichment ratio is at most 0.25.
For the variant TIQI, the enrichment ratio came out at 12.3.
For the variant RIQI, the enrichment ratio was at most 0.25.
The same measure for TIWI: at most 0.25; for TIRM: 5.12.
The same measure for RINR: at most 0.25; for AIQI: 0.475.
With KTHN, the enrichment ratio was at most 0.25.
As to SPNA, the enrichment ratio is at most 0.25.
Turning to NRQT, the enrichment ratio was at most 0.25.
The same measure for APHK: at most 0.25; for IMQV: at most 0.25.
On to LPRC, for which the enrichment ratio was at most 0.25.
The same measure for EVLG: at most 0.25; for TINL: 9.31; for RISC: at most 0.25.
Next, TIMG: 3.15; TINN: 12.6; PSEG: at most 0.25.
Regarding WISC, the enrichment ratio was at most 0.25.
Take TISS: the enrichment ratio was found to be 11.9.
Next, RINN: at most 0.25; TISC: 15.
The same measure for WISS: at most 0.25; for TISA: 10.6; for TIEG: 11.8.
Take WFHG: the enrichment ratio was at most 0.25.
Next, MFFV: at most 0.25; SPGL: at most 0.25.
Consider VISE, for which the enrichment ratio is at most 0.25.
Next, FCRN: at most 0.25.
Next, TIWV: at most 0.25.
Turning to WITV, the enrichment ratio was at most 0.25.
Next, RIAN: at most 0.25; TIYV: 16.6.
As for TIQH, the enrichment ratio was 12.6.
TIKH: the enrichment ratio was at most 0.25.
For the variant TIQN, the enrichment ratio was found to be 5.05.
The same measure for TIFI: 0.264.
Next, TITV: 15.1.
The same measure for TIAN: 19.6; for TIMV: 1.5.
Take TIDV: the enrichment ratio is at most 0.25.
Regarding PPYV, the enrichment ratio was at most 0.25.
Regarding EETS, the enrichment ratio is at most 0.25.
The same measure for VSPI: at most 0.25; for AIAA: 9.24.
On to TIGS, for which the enrichment ratio amounted to 15.
For TIQP, the enrichment ratio is at most 0.25.
Turning to TITC, the enrichment ratio was 12.2.
TINK: the enrichment ratio amounted to 7.27.
Next, TIVK: at most 0.25.
Take TIFC: the enrichment ratio was at most 0.25.
The same measure for TIFP: at most 0.25.
The same measure for TIQQ: 16.4; for TIAD: at most 0.25.
Regarding TIFA, the enrichment ratio was at most 0.25.
Next, TIAA: 12; AMHL: at most 0.25; PQHY: at most 0.25.
Turning to EMES, the enrichment ratio was at most 0.25.
For the variant LHSI, the enrichment ratio is at most 0.25.
Next, LTDV: at most 0.25; PMYR: at most 0.25; LERK: at most 0.25.
Next, RIEH: at most 0.25; TITH: 1.26; TINH: 34.4.
Next, WIQR: at most 0.25; TIGD: 11.6.
In the case of TIRI, the enrichment ratio turned out to be 2.01.
With TIMD, the enrichment ratio is at most 0.25.
TINT: the enrichment ratio was 4.95.
Consider TIGR, for which the enrichment ratio was found to be 5.97.
The same measure for TIEH: 27.9; for TIQR: 16; for TITD: at most 0.25.
FADQ: the enrichment ratio is at most 0.25.
